As usually defined, the AC50 is the concentration giving half of the maximal activity seen.

Active and inactive are the calls of the source. The calls were made as follows: active = hit-call score of the fitted dose curve at least 0.9, where 1 is the maximum; inactive = score below 0.9.

A short description of this assay: ATG_M_19_CIS: Attagene CIS-FACTORIAL HepG2 Assay for M19 Transcription Factor (Internal Marker) (AID 2282939). Conditions: HepG2 Attagene CIS-FACTORIAL M19 internal marker reporter; actives raise or lower the signal. On the procedure:
ATG_CIS is a cell-based, multiplexed-readout assay that uses HepG2, a human liver cell line, with measurements taken at 24 hours after chemical dosing in a 24-well plate.ATG_M_19_CIS is one of 52 assay component(s) measured or calculated from the ATG_CIS assay. It is designed to make measurements of mRNA induction, a form of inducible reporter, as detected with fluorescence intensity signals by Reverse transcription polymerase chain reaction (RT-PCR) and Capillary electrophoresis technology.Data from the assay component ATG_M_19_CIS was analyzed into 1 assay endpoint. This assay endpoint, ATG_M_19_CIS, was analyzed with bidirectional fitting relative to DMSO as the negative control and baseline of activity. Using a type of inducible reporter, measures of mRNA for gain or loss-of-signal activity can be used to understand the background control at the transcription factor-level as they relate to the gene . Furthermore, this assay endpoint can be referred to as a secondary readout, because this assay has produced multiple assay endpoints where this one serves a background control function. To generalize the intended target to other relatable targets, this assay endpoint is annotated to the background measurement intended target family, where the subfamily is internal marker.
Human liver HepG2 cells are transiently transfected with multiple reporter transcription units (MRTUs) in 6-well plates using FuGene 6 reagent (Roche; 3 ml FuGene/1 mg DNA). The MRTU constructs are regulated by a cis-regulating element (promoter). […] A major difference between the CIS and TRANS system is that in CIS activities of endogenous TFs are measured, whereas the TRANS assay evaluates changes in activities of exogenous, chimeric NR-Gal4 proteins. […] At the end of 24 hour incubation, total RNA was isolated using TriZol reagent (Invitrogen). The isolated RNA is then reverse-transcribed using oligo(dT) primer and Mo-MLV reverse transcriptase (Invitrogen) with DNAse I (Ambion) treatment for 30 min. The one-tenth of the produced cDNA was amplified by PCR using Taq DNA polymerase (Invitrogen) and two reporter sequence-specific primers. The PCR products were fluorescently labeled by primer extension with 6-arboxyfluorescein (6-FAM) 5'-labeled reporter sequence-specific primer (2 min at 95 C, 20 s at 68 C and 10 min at 72 C) and these products were digested with 5U of HpaI (New England Biolabs) for 2h at 37 C. The fragments were purified using Qiaquick PCR columns (Qiagen), analyzed on an ABI 3130xL genetic analyzer (Applied Biosystems) with peak positions identified by using a set of X-rhodamine (ROX)-labeled MapMarker1000 molecular weight standards (BioVentures). The raw capillary electrophoresis data was processed using Attagraph software (Attagene).
On to `CC1=C(O)C(=O)C(C)O1` (stereo not given), for which the outcome was inactive.
Regarding `CC1(C)CC(O)CC(C)(C)N1[O]`, the compound was classed as inactive.
On the same count and under the same terms, with `CCCC=C(C=O)CC` the entry was “inactive”; with `CCCCC1CCC(=O)O1` (stereo not given), “inactive”; with `CN(C)Cc1cc(CN(C)C)c(O)c(CN(C)C)c1`, “inactive”.
Consider `CC1=CC=C(C(C)C)CC1`, for which the compound was classed as inactive.
Take `O=C1CCCCCCCCCCCN1`: the outcome was inactive.
On the same count and under the same terms, with `O=C(Oc1ccccc1)c1ccccc1O` the entry was “inactive”.
`COc1ccc(-c2coc3cc(O)cc(O)c3c2=O)cc1`: the compound was called inactive.
The same measure, in the same setting: with `CC(C)C(=O)OCCOc1ccccc1` the entry was “inactive”.
Take `Nc1cccc(N)n1`: the call was inactive.
Regarding `O=C(Cl)c1ccc(C(=O)Cl)cc1`, the compound was classed as inactive.
Regarding `CCC(C)N` (stereo not given), the call was inactive.
In the case of `CCCCNS(=O)(=O)c1ccccc1`, the compound was classed as inactive.
Turning to `CO[Si](C)(C)OC`, the compound was classed as inactive.
`COC(OC)(C(=O)c1ccccc1)c1ccccc1`: the compound was classed as inactive.
`CCOC(=O)/C=C\C(=O)OCC`: the call was inactive.
Consider `C=C[C@@]1(C)CC(=O)[C@]2(O)[C@@]3(C)[C@@H](O)CCC(C)(C)[C@@H]3[C@H](O)[C@H](OC(C)=O)[C@@]2(C)O1`, for which the compound was called inactive.
For the compound `O=C(OCc1ccccc1)c1ccc(O)cc1`, the outcome was inactive.
As to `COc1cc(O)c(C(=O)c2ccccc2)cc1S(=O)(=O)O`, the outcome was inactive.
`CC(C)=CCCC(C)=CC#N`: the call was inactive.
Turning to `Cc1cc(=O)[nH]c(=O)[nH]1`, the outcome was inactive.
As for `CC1CCC(=O)C1=O` (stereo not given), the result was inactive.
With `c1ccc(Nc2cccc3ccccc23)cc1`, the AC50 is 47.9 µM (active).
In the case of `CCCCCCOC(=O)CCCCC(=O)OCCCCCC`, the call was inactive.
The same measure, in the same setting: with `O=C(O)c1ccc2c(c1)C(=O)OC2=O` the entry was “inactive”; with `N#Cc1ccc(C2CCCc3cncn32)cc1` (stereo not given), “inactive”.
As for `CCCCCCCC(=O)OCC`, the compound was classed as inactive.
As to `C=C[Si](OCCOC)(OCCOC)OCCOC`, the result was inactive.
`CC(C)=CCl`: the outcome was inactive.
On to `C=CC(=O)O[C@H]1C[C@@H]2CC[C@@]1(C)C2(C)C`, for which the concentration at half-maximal activity (AC50) was 157 µM (active).
`CC(Cl)COP(=O)(OCC(C)Cl)OCC(C)Cl` (stereo not given): the call was inactive.
On to `C=Cc1ccc(OC(C)=O)cc1`, for which the call was inactive.
For the compound `C=CC(=O)OCCCCCCOC(=O)C=C`, the compound was classed as inactive.
Turning to `CCCCOC(=O)CCC(C)=O`, the call was inactive.
For `CCc1cccc(C)c1N(C(=O)CS(=O)(=O)O)C(C)COC` (stereo not given), the call was inactive.
For the compound `CCCCCOC(=O)CCCCC`, the compound was called inactive.
On to `N=C1C=CC(=C(c2ccc(N)cc2)c2ccc(N)cc2)C=C1`, for which the AC50 is 100 µM (active).
As for `CC(=O)CCC1=C(C)CCCC1(C)C`, the compound was called inactive.
Consider `Clc1cccnc1`, for which the compound was classed as inactive.
